Whole data set: some 68,000 sequences, median “fluorescence intensity (a.u.)” near 9,100, cut for the highest 2% near 16,000. The entries come from a sample that favours the highest values as a whole.

The target in this experiment is OsWRKY34 (Oryza sativa, UniProt Q0JBA9 1-250). Briefly: protein-binding microarray (RPBM); PBS, 2% BSA, 51.3 ng/ul salmon testes DNA, 50 uM zinc acetate, 200 nM TF, 25 C, 1 h; high values mean tight binding. The following applies: protein: recombinant; tags: N-terminal polyhistidine and DsRed monomer fusion (pET32a); label: CyDye5-dUTP incorporated in the synthesized complementary strand; 3' TTTTT single-stranded linker to array surface; dsDNA, one strand shown. The method in brief: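 Binding signal here means per-feature fluorescence intensity in arbitrary units. The values were read on an Axon 4000B scanner after a custom Agilent array, double-stranded by primer extension with Cy5-dUTP, was incubated with 200 nM protein at 25 °C for 1 h in PBS with 2% BSA, salmon testes DNA and 50 µM zinc acetate, then washed. The proteins were transcription factors with an N-terminal polyhistidine tag and DsRed, expressed in E. coli BL21-CodonPlus and purified on Ni–NTA.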
Sequence of OsWRKY34 (Q0JBA9 entry or part of it): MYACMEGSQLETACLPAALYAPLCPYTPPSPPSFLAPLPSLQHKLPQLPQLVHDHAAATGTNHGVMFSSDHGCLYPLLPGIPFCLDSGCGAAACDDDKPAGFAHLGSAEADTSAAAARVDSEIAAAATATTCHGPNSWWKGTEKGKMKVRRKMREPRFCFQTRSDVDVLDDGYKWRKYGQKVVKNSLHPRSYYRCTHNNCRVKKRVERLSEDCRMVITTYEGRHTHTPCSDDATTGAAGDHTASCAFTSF
Take “CTACTATTGCGTTGTTTTATTTTGGCCAGTTTATTTCAAACGGAGTCACCTAGTGCAG”: the binding signal is 13400 fluorescence intensity (a.u.).

Regarding “TCCTCGCCGACGGCGTGCCGGCTCACGTTGCACCTCACCGCGGAGTCACCTAGTGCAG”, the binding signal was 8210 fluorescence intensity (a.u.).

As to “GGGAGTAGTATTGATTTGACCATCGTTGACCAAGAATAAGCGGAGTCACCTAGTGCAG”, the binding signal is 17400 fluorescence intensity (a.u.).

For “GCCATCCTCCGCGACGCACATCGTCCGTCCCACCACGATGCGGAGTCACCTAGTGCAG”, the binding signal is 10400 fluorescence intensity (a.u.).

In the case of “CACCACCCCGGCCGCTTCCGCCACTTCACTCCACTCCACACGGAGTCACCTAGTGCAG”, the binding signal was 13200 fluorescence intensity (a.u.).

Turning to “GATTGAGGGGAATGTTCCATGTTTTGTTGAACTCTTTTCCCGGAGTCACCTAGTGCAG”, the binding signal was 9320 fluorescence intensity (a.u.).

On to “GACCTTTTTTTCTTTTCTTCTTTGTTCTTTGTTGTTCTCTCGGAGTCACCTAGTGCAG”, for which the binding signal was 10700 fluorescence intensity (a.u.).

With “CCTCCATTCTTCAGTTTTAATGCATCCTCTTCATCACTTCCGGAGTCACCTAGTGCAG”, the binding signal is 11800 fluorescence intensity (a.u.).

As for “CAGCACCAACGTTCTCTTCGGCCGATTCGGCGATTGCATCCGGAGTCACCTAGTGCAG”, the binding signal is 8930 fluorescence intensity (a.u.).

Take “GTCATCTTTGTTTGAGTCGGTTTTTAATTTTGTTTGCTTTCGGAGTCACCTAGTGCAG”: the binding signal is 17700 fluorescence intensity (a.u.).

On to “ACCTTTTATGGTGGGGTAGGAGTAGGTGACGGTGGAGATTCGGAGTCACCTAGTGCAG”, for which the binding signal is 19000 fluorescence intensity (a.u.).

In the case of “GTCGCGCCTGACGCCGCCGTTGCGCCTGCCACCGCCTGTCCGGAGTCACCTAGTGCAG”, the binding signal was 8220 fluorescence intensity (a.u.).

Take “TGTGGAGTTTGAGGATTGCACAATAATCTCAGGGGCGGGCCGGAGTCACCTAGTGCAG”: the binding signal was 8590 fluorescence intensity (a.u.).

For the sequence “GATGTGAATCACCCTTTGCTTTGCTGAATCTACTCCTACACGGAGTCACCTAGTGCAG”, the binding signal was 10600 fluorescence intensity (a.u.).

As for “CAAATTTGGTATTTCTCTCTGCTCACTCCATCCCTCAACTCGGAGTCACCTAGTGCAG”, the binding signal was 8830 fluorescence intensity (a.u.).

For the sequence “TTGACACTGTTGACTTTTTAATATATGTTTGACTGTTCGTCGGAGTCACCTAGTGCAG”, the binding signal is 20400 fluorescence intensity (a.u.).

On to “ACAGGAGAGTGATTACTTTTGCATTATTAATTGATGTTGTCGGAGTCACCTAGTGCAG”, for which the binding signal is 8400 fluorescence intensity (a.u.).

For “AATATAGTTGCTGATGCGCTGTCCAGGATGCCTGTTATACCGGAGTCACCTAGTGCAG”, the binding signal was 9400 fluorescence intensity (a.u.).

For “TATAGGTATTCACTACCTTATCATTTATTCATACCTTGTTCGGAGTCACCTAGTGCAG”, the binding signal was 8060 fluorescence intensity (a.u.).

Take “GCTTTCTGTGGTGCATTCTATATTTTTTATATATTATTATCGGAGTCACCTAGTGCAG”: the binding signal is 16400 fluorescence intensity (a.u.).

Take “TTTTCTTGTTTGATTGACATAATGGGCCCTACATATTTTTCGGAGTCACCTAGTGCAG”: the binding signal was 8440 fluorescence intensity (a.u.).

Turning to “GTTGGTTTTGGGGTTTTGGAGCGTTGCGGATTGCCACGGCCGGAGTCACCTAGTGCAG”, the binding signal is 10300 fluorescence intensity (a.u.).

As for “CCATTTAGATTGGTGCCATTTTAAACTATATCTTTTTCTTCGGAGTCACCTAGTGCAG”, the binding signal was 8220 fluorescence intensity (a.u.).

Turning to “TCACTTTTTTTTCCATTCATTGTATGATTTCTTCTATTATCGGAGTCACCTAGTGCAG”, the binding signal is 10900 fluorescence intensity (a.u.).

Consider “ACACCGCACCGCCGCAATCGTTGGCACAAGCTACAACCCTCGGAGTCACCTAGTGCAG”, for which the binding signal is 8540 fluorescence intensity (a.u.).

Turning to “GGGAGTCAAAGTAGACTTATTCTTCCCCAATCCATCTCAGCGGAGTCACCTAGTGCAG”, the binding signal is 8330 fluorescence intensity (a.u.).

For “GAAAACCTAGGGTTAGGTTTGGTGGGGTTGGCAGCTTTCGCGGAGTCACCTAGTGCAG”, the binding signal was 16400 fluorescence intensity (a.u.).

In the case of “AAACACCAGCGCGGCCCTCGCCCTCGCCGTCGCCATTTCCCGGAGTCACCTAGTGCAG”, the binding signal is 8520 fluorescence intensity (a.u.).

Take “ATTAATTCTGTTTTTTTCAAGTCTCTCTCGCTCTCGCTCCCGGAGTCACCTAGTGCAG”: the binding signal is 8820 fluorescence intensity (a.u.).

Turning to “ATCACCAGTTGCCATTCTGTCACCTCAACTTAGAACATACCGGAGTCACCTAGTGCAG”, the binding signal is 8290 fluorescence intensity (a.u.).

Take “TTGGGTGGAGGATTTGGAATTTGACCGGTTGACTTAGGGTCGGAGTCACCTAGTGCAG”: the binding signal was 11900 fluorescence intensity (a.u.).

As for “GTGTTGGTGGCTCTGGCTGCGTCGACGTGCGCAGGGCGTTCGGAGTCACCTAGTGCAG”, the binding signal was 8050 fluorescence intensity (a.u.).

On to “AAGACATTGCATCAACCGTCTTGCCAATCTATGTTTTCTACGGAGTCACCTAGTGCAG”, for which the binding signal was 8280 fluorescence intensity (a.u.).

For “GGGTGTGTGCGCATGTGTGTTTGTCGTGTATTAAAAAAAACGGAGTCACCTAGTGCAG”, the binding signal is 9130 fluorescence intensity (a.u.).

For the sequence “TGCTGGTGGTGGTGGTGGGGATCGAGCCGCTCGCTTCGACCGGAGTCACCTAGTGCAG”, the binding signal was 11700 fluorescence intensity (a.u.).

Regarding “TCCCGCTTCTCCTCCGTCGCTCTCCGCCGCCGCCGCCACCCGGAGTCACCTAGTGCAG”, the binding signal was 10200 fluorescence intensity (a.u.).

Take “GCTACACCGCACCCACCACAGCCAGACTTGAACTTGTTGACGGAGTCACCTAGTGCAG”: the binding signal is 8950 fluorescence intensity (a.u.).

As to “CTTTTATATAGCTTTGTCTAGTCTTGTGAATTCTCAATTGCGGAGTCACCTAGTGCAG”, the binding signal is 8530 fluorescence intensity (a.u.).

On to “ATTTTGATTTTTGCAATCACCACCCCGCGCGGCGCAAACACGGAGTCACCTAGTGCAG”, for which the binding signal is 8880 fluorescence intensity (a.u.).

In the case of “GATGTGCCCTTTATTCACAACATTTAACAATTGTTACTTGCGGAGTCACCTAGTGCAG”, the binding signal was 8520 fluorescence intensity (a.u.).

On to “TTCCTTTGTTTAGTTGTTTGTTTTACATTCCACTCTACTACGGAGTCACCTAGTGCAG”, for which the binding signal was 9220 fluorescence intensity (a.u.).

Consider “GCCGTTGACTTTTTATTACATGTTTGACCGTTCGTCTTATCGGAGTCACCTAGTGCAG”, for which the binding signal was 62900 fluorescence intensity (a.u.).

Source of the values: paper PMC7819943, “Rice protein-binding microarrays: a tool to detect cis-acting elements near promoter regions in rice”.
